HPGD block: blocks human HPGD enzyme activity. P15428. Potency, µM, for inactives: at the highest dose activity change, negative = inhibition, actives largely listed as inhibitors. actives 4.3% (n = 150,000). AID 894. purified HPGD, NADH fluorescence kinetic, PGE2 substrate; active = well fitted inhibition curve with a large enough effect, not every such curve was filed as active; inconclusive = small, poorly fitted or top-dose-only effect, or another doubt; inactive = no such curve, though single readings can be large or run the other way
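20 nM HPGD preincubated 15 min at room temperature with compound in 50 mM Tris-HCl pH 8, 0.01% Tween 20. Started with 1 mM NAD+ and 30 uM prostaglandin E2; NADH fluorescence (360/450 nm) read 5 times over 30-s intervals, last minus first.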
p53ts 32C kill: cytotoxicity in p53ts cells at permissive temperature. Potency, µM (series often up to 46.1 µM), without a hit: top-dose activity change, negative = cytotoxicity, most hits filed as cytotoxic. H1299-p53A138V at 32C, ATP luminescence viability, 24 h. actives 0.93% (n = 130,000);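 also: 0% = DMSO and -100% = full killing by reference compound; nearly all actives have a fitted effect of over 55% in size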
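ATP-content luminescence (ATPlite) read-out after 24 h compound exposure at 32C in H1299-p53A138V cells (600/well). Tested up to 46 uM. Normalized to DMSO (0%) and 100 uM tamoxifen (100% killing); Hill-fit AC50.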
ALOX12 inhib: blocks human 12-lipoxygenase activity | P18054 | purified 12-hLO, xylenol orange hydroperoxide absorbance | Potency, µM (titrated, usually from 57.1 µM), without a hit: top-dose activity change, negative = inhibition, usual class: inhibitors | actives 0.12% (n = 150,000) | AID 1452; also: nearly all actives have a fitted effect of over 55% in size
Target sequence (P18054 whole entry, looked up): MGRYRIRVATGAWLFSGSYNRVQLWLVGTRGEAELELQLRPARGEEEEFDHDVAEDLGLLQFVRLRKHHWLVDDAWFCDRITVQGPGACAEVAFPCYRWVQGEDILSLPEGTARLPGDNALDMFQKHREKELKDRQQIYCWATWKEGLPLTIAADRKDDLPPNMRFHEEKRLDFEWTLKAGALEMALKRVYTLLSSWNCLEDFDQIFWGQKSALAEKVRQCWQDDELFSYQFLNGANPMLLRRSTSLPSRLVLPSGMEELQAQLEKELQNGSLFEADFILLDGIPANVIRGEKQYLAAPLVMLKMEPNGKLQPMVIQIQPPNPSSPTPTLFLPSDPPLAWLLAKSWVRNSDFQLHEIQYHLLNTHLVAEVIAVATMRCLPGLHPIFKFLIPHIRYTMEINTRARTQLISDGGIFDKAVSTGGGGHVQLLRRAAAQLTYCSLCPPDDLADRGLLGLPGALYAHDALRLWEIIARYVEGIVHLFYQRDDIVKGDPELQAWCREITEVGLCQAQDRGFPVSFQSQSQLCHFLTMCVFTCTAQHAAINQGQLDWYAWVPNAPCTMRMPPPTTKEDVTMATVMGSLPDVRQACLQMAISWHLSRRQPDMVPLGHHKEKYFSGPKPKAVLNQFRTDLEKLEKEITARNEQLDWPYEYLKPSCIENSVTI
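Hydroperoxide formation by human 12-lipoxygenase from 40 uM arachidonic acid was followed colorimetrically via ferric-xylenol orange complex, using the 573/405 nm absorbance ratio. Enzyme concentration was 150 nM, with 30 min reaction at room temperature.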
p53ts 39C kill: p53ts cell cytotoxicity, nonpermissive temperature; H1299-p53A138V viability at 39C, ATP luminescence, 24 h; Potency, µM (titrated, usually from 46.1 µM), without a hit: top-dose activity change, negative = cell killing, hits mostly cytotoxic; AID 902; actives 1.5% (n = 130,000); also: nearly all actives have a fitted effect of over 55% in size
The depositor's hits bear a star; ? = inconclusive; · = no result given; [ ] = another dose, or the depositor's remark. This is a sample that favours compounds with a hit; in the whole collection about 4.4% have one here. Unless noted, calls follow the shape of the dose curve; as a rule, active = well fitted curve in the direction sought with a large enough effect; inconclusive = small, poorly fitted or top-dose-only effect, or another doubt; inactive = no such curve, though single readings can be large; an effect the other way counts as inactive or inconclusive. Unless noted, % is scaled to controls: 0 for no effect and ±100 for the full control effect; potency is read from the fitted curve at half-maximal effect.

SMILES | HPGD block | p53ts 32C kill | ALOX12 inhib | p53ts 39C kill
CCNc1ncc2nc(-c3ccc(F)cc3)c(=O)n(-c3ccccc3)c2n1 | · | -9.1% | · | -20.3%
O=C(Nc1ccc(Br)cc1)c1ccc(N2C(=O)C3CC=C(Cl)CC3C2=O)cc1 (stereo not drawn) | -5.4% | · | -3.0% | ·
COCCn1c(C)cc(O)c(C(c2ccccc2Cl)N2CCCCC2)c1=O (stereo not drawn) | · | -7.4% | · | -1.6%
CC(C)N(CCNC(=O)c1ccc(Cc2nc3ccccc3[nH]2)cc1)C(C)C | -8.7% | 1.3% | -1.7% | 1.0%
O=C(c1cc(-c2cccc(O)c2)on1)N1CCCCC1 | 4.47µM* | ? | -1.2% | ?
N#Cc1c(NC(=O)c2cnccn2)sc2c1CCCC2 | 28.2µM* | · | 1.3% | ·
C=CCOC(=O)c1sc(NC(=O)c2ccco2)nc1C | ? | 10µM* | -2.7% | ?
Cn1c(=O)c2[nH]c(SCc3ccccn3)nc2n(C)c1=S | -4.0% | -2.4%[9.22 µM] | -0.5%[11.4 µM] | 7.5%[9.22 µM]
Nc1c(C(=O)N2CCCCC2)sc(=S)n1-c1ccccc1 | 3.16µM* | -4.3% | -5.6% | -5.3%
CC1=NN(c2ccccc2)C(=O)/C1=C/c1cccs1 | 31.6µM* | · | -0.3% | ·
Cc1cc(O)c(C=O)c2c1C(=O)Oc1c(COC(=O)/C=C/C(=O)O)c(O)c(C(=O)O)c(C)c1O2 | 1.41µM* | 3.8% | ? | 5.6%
O=C(Nc1ccc(Cl)cc1)c1cc(S(=O)(=O)NC2CCCCCC2)ccc1F | · | 4.3% | · | 12.6µM*
COc1ccc(Nc2ncc(C(=O)N3CCN(c4cccc(Cl)c4)CC3)c3ccccc23)cc1 | · | 8.0% | · | -7.5%
CCc1ccccc1NC(=O)c1sc2nc(C)cc(COC)c2c1N | · | -0.5% | · | -14.7%
O=C(c1ccc(Cl)s1)N1CCCC1 | 7.94µM* | · | 2.7% | ·
COc1ccccc1Nc1nn2c(=O)c3ccc(C(=O)NCc4cccs4)cc3nc2s1 | · | 3.16µM* | · | 10µM*
O=c1cc(-c2ccc(O)cc2O)oc2ccccc12 | ? | -11.7% | -10.5% | -13.0%
CCOc1ccc(NC(=O)NCCn2nnc3cc(S(=O)(=O)N(C)C)ccc32)cc1 | · | -10.5% | · | -6.9%
Clc1ccc2c(N3CCCC3)ccnc2c1 | -16.7% | 2.2% | 2.3% | 11.6%
CC(N)(Cc1ccc(O)c(O)c1)C(=O)O (stereo not drawn) | 10µM* | · | · | ·
COc1cccc(/C=c2\sc3nc(-c4cccs4)nn3c2=O)c1OC | 14.1µM* | 0.4% | -7.8% | 10.1%
COc1ccc(NS(=O)(=O)c2ccc(-n3nnc4ccccc43)c([N+](=O)[O-])c2)cc1 | -23.9% | · | -11.1% | ·
CCC/C=C(\CCC)C(NC(=O)OCC(C)C)c1ccccc1 (stereo not drawn) | -4.8% | 3.0% | -4.4% | -2.2%
CCOC(=O)c1ccc(N2C(=O)C3CC=C(C)CC3C2=O)cc1 (stereo not drawn) | -13.8% | 0.4% | -1.5% | -5.0%
COc1ccc(NC(=O)c2oc3ccccc3c2NC(=O)Cc2coc3cc(C)ccc23)cc1 | · | 8.9% | · | 3.8%
SMILES | HPGD block | p53ts 32C kill | ALOX12 inhib | p53ts 39C kill
C=CCNC(=O)c1ccc(Cl)cc1Cl | 14.1µM* | -5.4% | 2.5% | 10.6%
Cn1c(=O)[nH]c(=O)c2c1nc(SCCN1CCOCC1)n2Cc1ccccc1 | -22.1% | -5.0% | -4.8% | 4.1%
CCOC(=O)c1cc(C#N)c(SCC(=O)c2cc(C#N)c(SC)nc2C)[nH]c1=O | 1.41µM* | 6.7% | -16.7% | -3.6%
Cn1cc(C(c2ccccc2)c2ccc(Cl)s2)c2ccccc21 (stereo not drawn) | · | 11.1% | · | 2.5%
Cc1cc(C)c2nc(N3CCCC(C(=O)NCCCN4CCOCC4)C3)sc2c1 (stereo not drawn) | -2.8% | · | 4.2% | ·
CCCC(C)c1nnc(NC(=O)C2CCCO2)s1 (stereo not drawn) | 11.2µM* | 0.7% | 5.3% | 7.6%
COc1ccc(C2=NCC(CSc3nnnn3C)S2)cc1 (stereo not drawn) | -18.4% | -1.0% | -4.6% | -11.5%
CCn1c(CNc2cccc(Cl)c2)nnc1SCC(=O)OC1CCCCC1 | 28.2µM* | -0.3% | -3.1% | -6.0%
CN(C)S(=O)(=O)c1ccc2nc(NC(=O)c3cccnc3)sc2c1 | -7.9% | 15.8µM* | -5.8% | ?
Cc1c(C(=O)Nc2ccc(F)cc2F)oc2ccc3c(c12)C(=O)CC(C)(C)O3 | · | -5.6% | · | ?
CCOC(=O)CSc1c(-c2ccccc2)c2cc(Cl)ccc2[nH]c1=O | 17.8µM* | · | 2.1% | 5.9%
O=C(Cn1cnc2c(nnn2Cc2ccc(F)cc2)c1=O)N1CCCCC1 | -17.5% | 24.3% | -1.8% | -0.4%
CCOC(=O)Cc1csc(SCC(=O)Nc2sc3c(c2C(N)=O)CCC3)n1 | 17.8µM* | -11.8% | -13.1% | -16.3%
CCCCCCNC(=O)C(C(=O)OCC)C1CCCCC1 (stereo not drawn) | -9.5% | 1.6% | -1.4% | 8.1%
O=C(COc1ccccc1Cl)NC(=S)N1CCc2ccccc21 | 20µM* | · | -9.7% | ·

Bioassay records as filed in PubChem BioAssay.
